From PubChem BioAssay (Tox21) come the findings set out here.

“And” between values parts separate entries of the source, which are not always exact repeats. Equal values may be shown once. Values without a mark were called inactive. Results filed as inconclusive are left out. The source made the active and inactive calls. Unless noted, calls come from the whole dose curve; as a rule, active = well fitted curve in the direction sought with a large enough effect in the repeat runs; inconclusive = weak or mixed curves; inactive = no such curve, though single readings can be large; an effect the other way counts as inactive or inconclusive.

Experiment [1] can be described thus: qHTS assay for small molecule agonists of the p53 signaling pathway (AID 651631; calls by dose curve; note: nearly all actives have a fitted effect of over 15% in size; note: potency is the fitted concentration of half-maximal effect). A digest of the protocol: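 Stably transfected HCT-116 cells (beta-lactamase behind p53 response elements) get compounds after a 5 h settling period; 16 h later at 37 °C, FRET substrate is loaded and fluorescence read after 2 h.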
(In general: In qHTS, concentration-response curves come from the screen itself.)

Experiment [2] in a line: qHTS assay for small molecules that induce genotoxicity in human embryonic kidney cells expressing luciferase-tagged ATAD5 (AID 651632). Note: nearly all actives have a fitted effect of over 15% in size. The procedure, abridged: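 Genotoxicity read-out via ATAD5-luciferase: HEK293T cells, 16 hr compound incubation at 37C, Amplite detection.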
Experiment [3] in a line: qHTS assay for small molecule agonists of the p53 signaling pathway - cell viability (AID 651633; calls by dose curve; note: nearly all actives have a fitted effect of over 30% in size; note: potency is the fitted concentration of half-maximal effect). A digest of the protocol: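 p53RE-bla cells were treated with compound for 16 hours at 37 C. Cytotoxicity was then measured as CellTiter-Glo luminescence after 30 min at room temperature.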
Experiment [4] is described as follows: qHTS assay for small molecules that induce genotoxicity in human embryonic kidney cells expressing luciferase-tagged ATAD5 - cell viability (AID 651634; calls by dose curve; note: nearly all actives have a fitted effect of over 25% in size; note: potency is the fitted concentration of half-maximal effect). A digest of the protocol: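 Live-cell protease activity (CellTiter-Fluor, fluorescence) indicates viability. HEK293T cells with luciferase-tagged ATAD5; 15.5 hr compound treatment at 37C.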
Experiment [5] can be described thus: qHTS assay to test for compound auto fluorescence at 590 nm (red) in HepG2 cells (AID 720674). The procedure, abridged:
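HepG2 cells, 2,000 per well in MEM with 10% FBS, attached overnight at 37 C, then got 23 nL compound or DMSO. After 1 hr at 37 C, 5% CO2, red fluorescence was read at 540/590 nm against Rose Bengal sodium as reference.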

A short description of experiment [6]: qHTS assay to test for compound auto fluorescence at 535 nm (green) in HepG2 cells (AID 720675).
A short description of experiment [7]: qHTS assay for small molecule disruptors of the mitochondrial membrane potential - cell viability (AID 720634; calls by dose curve; note: nearly all actives have a fitted effect of over 20% in size; note: potency is the fitted concentration of half-maximal effect). A digest of the protocol:
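Human hepatoma HepG2 cells were treated for 1 hr with test chemicals, then given m-MPI dye and CellTiter-Glo. Cell viability reflects luminescence proportional to cellular ATP.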

A short description of experiment [8]: qHTS assay for small molecule disruptors of the mitochondrial membrane potential (AID 720635). Note: potency is the fitted concentration of half-maximal effect. A digest of the protocol:
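HepG2 cells exposed to compound 1 hr at 37C, then Mito-MPS dye 30 min. Ratio read of aggregate (540/590 nm) versus monomer (490/535 nm) fluorescence.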

The nature of experiment [9]: qHTS assay to test for compound auto fluorescence at 590 nm (red) in HEK293 cells (AID 720679). A digest of the protocol:
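We plated HEK293 cells in 10% dialyzed FBS medium, let them adhere for 4-5 hr, then added 23 nL compound. Overnight at 37C and 5% CO2 preceded fluorescence measurement at 540/590nm.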

Experiment [10] can be described thus: qHTS assay to test for compound auto fluorescence at 460 nm (blue) in HEK293 cells (AID 720678). A digest of the protocol:
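Triamterene serves as the blue fluorophore standard. Compound signal at 405/460 nm is read in HEK293 wells (2,000 cells, 10% dialyzed FBS) after overnight treatment at 37C.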
% is set by controls: 0 for no effect and ±100 for the full control effect.

Consider `[O]=[Cr][O][Cr]=[O]`, for which the Potency entry in [1], in experiment [2], in experiment [3], in experiment [4] and in experiment [6] was “inactive” in each case. Also, in experiment [5], the compound was called inactive.
`O=C1C(Cl)=C(Cl)C(=O)C(Cl)=C1Cl`: the Potency in experiment [1] is 30.5 µM (active) and 6.11 µM (active); in experiment [3], 19.3 µM (active) and 21.7 µM (active); in experiment [7] it was 30.5 µM (active) and 27.3 µM (active); in [8], 8.6 µM (active) and 8.63 µM (active). Moreover, the Potency entry in experiment [4] and in [6] was “inactive” in each case. The compound was called inactive in experiment [5] and in experiment [9].
As to `C=Cc1cccc(CCl)c1`, the Potency entry in experiment [1], in [2], in [4], in experiment [7], in [8] and in experiment [6] was “inactive” throughout. Further, the result in experiment [5] and in experiment [9] was inactive.
As to `CCCCN(CCCC)C(=S)[S-].CCCCN(CCCC)C(=S)[S-].[Ni+2]`, the Potency entry in experiment [2], in experiment [3], in [4], in [7] and in experiment [6] was “inactive” in each case. For the same compound, the result in experiment [5] and in experiment [9] was inactive.
Take `C[C@]12C/C(=C/O)C(=O)C[C@@H]1CC[C@@H]1[C@@H]2CC[C@@]2(C)[C@H]1CC[C@]2(C)O`: the Potency entry in [2], in [7], in [6] and in experiment [10] was “inactive” in each case. In addition, in experiment [3], the Potency is 49 µM (active). For the same compound, in experiment [5], the outcome was inactive.
For `O=S1(=O)OCC2C(CO1)C1(Cl)C(Cl)=C(Cl)C2(Cl)C1(Cl)Cl` (stereo not given), the Potency entry in experiment [2], in [3], in experiment [4], in [6] and in experiment [10] was “inactive” throughout. Moreover, in [8], the Potency was 13.7 µM (active). Also, the outcome in experiment [5] and in experiment [9] was inactive.
For the compound `CNC(=O)/C=C(\C)OP(=O)(OC)OC`, the Potency entry in experiment [2], in [3], in [4] and in [6] was “inactive” throughout. In addition, the call in experiment [5] and in experiment [9] was inactive.
For the compound `CCNS(=O)(=O)C(F)(F)C(F)(F)C(F)(F)C(F)(F)C(F)(F)C(F)(F)C(F)(F)C(F)(F)F`, the Potency result in [2], in experiment [3], in experiment [6] and in experiment [10] was “inactive” in each case. Also, the Potency in experiment [7] is 5.22 µM (active); in experiment [8] it was 1.85 µM (active). Also, the outcome in [5] and in [9] was inactive.
Turning to `CC1(C)C(C=C(Cl)Cl)C1C(=O)OC(C#N)c1ccc(F)c(Oc2ccccc2)c1` (stereo not given), the Potency result in [2], in experiment [3], in experiment [4], in [6] and in experiment [10] was “inactive” throughout. In [8], the Potency is 54.5 µM (active). Also, the call in experiment [5] and in experiment [9] was inactive.
Regarding `CSC(=O)c1c(C(F)F)nc(C(F)(F)F)c(C(=O)SC)c1CC(C)C`, the Potency result in experiment [2], in [3], in experiment [4], in experiment [6] and in experiment [10] was “inactive” in each case. Moreover, in experiment [5], the call was inactive.
Take `CN1CCc2cc(Cl)c(O)cc2[C@H]2c3ccccc3CC[C@@H]21`: the Potency result in [2], in [3], in [4], in experiment [7] and in [6] was “inactive” throughout. Further, the result in experiment [5] and in [9] was inactive.
For `CC(C)C(Br)C(=O)NC(N)=O` (stereo not given), the Potency entry in experiment [2], in [3], in [4], in [6] and in [10] was “inactive” in each case. The outcome in experiment [5] and in [9] was inactive.
As for `COP(=O)(OC)O/C(=C\Cl)c1cc(Cl)c(Cl)cc1Cl`, the Potency result in experiment [2], in experiment [3], in experiment [7] and in experiment [6] was “inactive” throughout. In addition, the result in experiment [5] and in [9] was inactive.
Regarding `CC(C)[C@@H](Nc1ccc(C(F)(F)F)cc1Cl)C(=O)OC(C#N)c1cccc(Oc2ccccc2)c1` (stereo not given in full), the Potency entry in [2], in [3], in experiment [4], in [6] and in experiment [10] was “inactive” each time. Besides, in [8], the Potency is 26.3 µM (active). Moreover, the outcome in experiment [5] and in [9] was inactive.
Regarding `CCN1CCC2(CC1)COc1cc3c(cc12)N(C(=O)c1ccc(-c2ccc(-c4nnc(C)o4)cc2C)cc1)CC3`, the Potency entry in experiment [2], in experiment [6] and in experiment [10] was “inactive” throughout. The Potency in experiment [3] was 56.4 µM (active); in experiment [4], 56.4 µM (active); in experiment [8] it was 7.96 µM (active). In addition, the compound was classed as inactive in [5] and in [9].
Consider `O=c1c2ccccc2c(=O)c2c1cc(Cl)c1[nH]c3c([nH]c12)c(Cl)cc1c(=O)c2ccccc2c(=O)c13`, for which the Potency result in experiment [2], in experiment [3], in experiment [4], in experiment [7], in [6] and in experiment [10] was “inactive” in each case. In addition, the compound was called inactive in [5] and in [9].
As to `COc1ccc(Cc2nccc3cc(OC)c(OC)cc23)cc1OC`, the Potency result in experiment [2], in experiment [3] and in [7] was “inactive” in each case. Further, the fluorescence, relative to Rose Bengal in experiment [5] was 0.593% [at 18.6 µM]. In addition, in [6], the fluorescence, % of fluorescein control was 0.0156% [at 18.6 µM]. In addition, in experiment [10], the fluorescence, % of triamterene is -0.311% [at 18.6 µM]. In experiment [9], the fluorescence, % of fluorescent control is -0.0717% [at 18.6 µM].
Take `O=C(N[C@H]1N=C(c2ccccc2F)c2cccc3c2N(CC3)C1=O)c1cc2ccccc2[nH]1`: the Potency result in [2], in experiment [3], in [4], in experiment [7], in [6] and in experiment [10] was “inactive” throughout. Further, the compound was classed as inactive in [5] and in experiment [9].
On to `CC(C)N(C(=O)SC/C(Cl)=C/Cl)C(C)C`, for which the Potency result in experiment [2], in experiment [6] and in [10] was “inactive” throughout. In addition, the Potency in experiment [4] is 48.9 µM (active); in [7] it was 54.8 µM (active); in experiment [8], 48.9 µM (active). Besides, the compound was called inactive in experiment [5] and in [9].
Regarding `c1ccc(Nc2ccc(Nc3ccccc3)cc2)cc1`, the Potency entry in experiment [2], in experiment [4], in [6] and in [10] was “inactive” throughout. Further, the Potency in experiment [7] was 24.2 µM (active); in experiment [8], 8.6 µM (active). For the same compound, the compound was called inactive in [5].
Consider `Cc1cc2c3c(c1)C(c1ccccc1)=N[C@@H](NC(=O)c1ccncc1)C(=O)N3CC2`, for which the Potency entry in experiment [2], in experiment [3], in experiment [4], in experiment [7] and in experiment [6] was “inactive” in each case. Besides, the compound was classed as inactive in experiment [5] and in experiment [9].
As for `CCC1(CC)C(=O)N=C(O)NC1=O`, the Potency result in [2], in experiment [3], in experiment [4], in experiment [7], in [6] and in experiment [10] was “inactive” in each case. Also, the outcome in experiment [5] and in experiment [9] was inactive.
Consider `O=S(=O)(O)F`, for which the Potency result in experiment [2], in experiment [4], in experiment [7], in experiment [8], in experiment [6] and in [10] was “inactive” in each case. For the same compound, the outcome in [5] was inactive.
Consider `O=[N+]([O-])C(Br)Br`, for which the Potency entry in experiment [2], in experiment [3], in experiment [6] and in experiment [10] was “inactive” in each case. For the same compound, the compound was classed as inactive in experiment [5] and in [9].
With `CN(C)CCc1c[nH]c2ccccc12`, the Potency entry in experiment [2], in experiment [4], in [7], in experiment [8], in experiment [6] and in experiment [10] was “inactive” in each case. Also, the outcome in experiment [5] and in [9] was inactive.
With `CCCCCCCc1ccc(O)cc1`, the Potency entry in experiment [2], in experiment [3], in [4], in experiment [6] and in experiment [10] was “inactive” throughout. In addition, the Potency in experiment [8] is 7.7 µM (active). In addition, the compound was called inactive in [5] and in experiment [9].
On to `CCCCN(CCCC)C(=S)S`, for which the Potency entry in experiment [2], in experiment [3], in [4], in experiment [7], in experiment [6] and in [10] was “inactive” throughout. The result in experiment [5] and in [9] was inactive.
Turning to `Cc1ccn2nc(S(=O)(=O)Nc3c(F)cccc3F)nc2n1`, the Potency entry in experiment [2], in experiment [3], in [4], in experiment [7], in experiment [6] and in [10] was “inactive” each time. The compound was classed as inactive in [5] and in experiment [9].
